Assay outcomes deposited in PubChem by National Center for Advancing Translational Sciences (NCATS).
Pf growth 96h – P. falciparum growth inhibition at 96 hours; Potency, µM (top dose mostly 28.7 µM), for the others: at the highest dose activity change, negative = inhibition, most hits filed as inhibitors; AID 504834; P. falciparum luciferase reporter growth, 96 h; 6.9% of 320,000 active; note: potency is the fitted concentration of half-maximal effect; % is set by controls: 0 for no effect and ±100 for the full control effect
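Plates of compound plus infected erythrocytes (2% hematocrit, 0.05% parasitemia final) incubate 96 hours, 37 C, 5% CO2. Detection reagent added; reduced luminescence from the parasites' luciferase reporter flags inhibition.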
Pf growth 48h – P. falciparum growth inhibition at 48 hours (one generation). P. falciparum luciferase growth in erythrocytes, 48 h. Potency, µM (titrated, usually from 28.7 µM), for inactives: at the top dose activity change, negative = inhibition, usual class: inhibitors. 5.9% of 310,000 active. AID 504832; note: potency is the fitted concentration of half-maximal effect; % is set by controls: 0 for no effect and ±100 for the full control effect
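Parasite viability was followed by luminescence of a genomically integrated firefly luciferase. Cultures held 0.1% parasitemia at 2% hematocrit (final), incubated under 5% CO2 at 37 C.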
SARS PLpro yeast – blocks SARS-CoV papain-like protease in a yeast assay; S. cerevisiae expressing SARS-CoV PLpro, growth rescue; Potency, µM (top dose mostly 32.9 µM), for inactives: top-dose activity, positive = growth rescue, usual class: activators; 0.19% of 330,000 active; calls by dose curve; note: potency is the fitted concentration of half-maximal effect; 0% is about no effect; nearly all actives have a fitted effect of over 55% in size
AMA1-RON2 inh – AMA1-RON2 (P. falciparum) interaction inhibition; AlphaScreen AMA1-biotinylated RON2 peptide binding; Potency, µM (doses to about 58.2 µM), inactives show at the top dose activity change, negative = inhibition, hits mostly inhibitors; 0.2% of 360,000 active;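 note: potency is the fitted concentration of half-maximal effect; 0% = vehicle wells and -100% = peptide control; nearly all actives have a fitted effect of over 45% in size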
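AMA1 (3D7) with his tag at 25 nM final met compounds first, then biotinylated RON2 peptide at 25 nM; detection used donor plus acceptor beads, 10 µg/mL apiece, read by AlphaScreen after 30 min at room temperature.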
Cycloheximide cs – affects cycloheximide protein synthesis inhibition readout, counter-screen | cell reporter, cycloheximide protein synthesis inhibition counterscreen | max response, % | 12% of 300,000 active | AID 2314; in the data active = max response mostly above about 13%, no sharp cut-off; inactive = mostly below about 14%; note: read at 38.3 µM for the half of the compounds with a filed dose; 0% is about no effect
Shiga toxin inh – inhibitors of Shiga toxin in Vero cells; Vero cells, Shiga toxin protein synthesis inhibition reporter; inhibition, % at 38.7 µM; 9.2% of 290,000 active; in the data active = inhibition mostly above about 28%, no sharp cut-off; inactive = mostly below about 43%; note: 0% is about no effect
An asterisk follows results filed as active; ? = inconclusive; / = not tested or not shown; + = active, no number; [ ] = dose if it differs, or a comment. Most compounds without a hit are left out; they make up all but 19% or so of the library. Unless noted, calls come from the whole dose curve; as a rule, active = well fitted curve in the direction sought with a large enough effect; inconclusive = small, poorly fitted or top-dose-only effect, or another doubt; inactive = no such curve, though single readings can be large; an effect the other way counts as inactive or inconclusive.

SMILES	Pf growth 96h	Pf growth 48h	SARS PLpro yeast	AMA1-RON2 inh	Cycloheximide cs	Shiga toxin inh
O=C(NNC(=O)c1ccco1)c1csc(N2CCOCC2)n1	16%	13%	-1%	107%	/	/
COc1ccccc1-c1nn2c(C3COc4ccccc4O3)nnc2s1 (stereo unspecified)	3.7µM*	14%	7%	6%	10	6
COc1ccc(CCNC(=O)c2ccccc2C(=O)NCCc2ccc(OC)cc2)cc1	/	/	/	-9%	/	/
Cc1cccc2c1NC1(CCCC1)CC2C (stereo unspecified)	?	-8%	0%	-19%	2	-5
O=C(Nc1ccc2c(c1)OCCO2)C(CCc1ccccc1)N(Cc1ccccc1)Cc1ccccc1 (stereo unspecified)	/	/	/	-14%	/	/
OCCn1c(-c2ccc(F)cc2)csc1=Nc1ccccc1	3%	1%	7%	-18%	22*	71*
CCC(=O)Nc1ccc(NC(=O)/C=C/c2ccc(Cl)cc2)cc1	9.3µM*	13%	14%	-3%	0	-10
S=c1[nH]nc(Cc2ccccc2)n1-c1cccc2ccccc12	-4%	31%	6%	105%	-4	-1
CC(C)Nc1ncnc2c1cnn2-c1ccc(Cl)cc1	247%	98%	-24%	1%	21*	31*
COc1cc(C(=O)Nc2ccc(S(=O)(=O)N3CCCCC3C)cc2)cc(OC)c1OC (stereo unspecified)	?	8.3µM*	0%	-9%	-4	8
N#Cc1ccccc1NC(=O)Nc1ccc(Cl)cc1	19%	53%	1%	-2%	8	31
Cc1nc(N/N=C/c2cccc(F)c2)cc(N2CCOCC2)n1	9.3µM*	?	2%	-26%	2	-3
CC(c1ccccc1)N1CC(C(=O)N2CCCC(C(N)=O)C2)CC1=O (stereo unspecified)	-14%	-11%	3%[6.58 µM]	-9%	/	/
Cc1cc2ncc(C(N)=O)cn2n1	31%	6%	0%	14%	-4	20
COc1cc(C)c(Cl)cc1S(=O)(=O)N1CCCC1	?	-3%	-2%	14%	3	-6
O=C(N/N=C/c1sc(N2CCOCC2)nc1-c1ccccc1)c1cccc(S(=O)(=O)N2CCOCC2)c1	2.1µM*	1.9µM*	0%	25%	0	14
COc1ccccc1C(=O)N/N=C(\C)c1ccc(NC(=O)C2CC2)cc1	?	13%	-4%	-5%	-3	14
O=C(O)c1ccc(CSCc2ccccc2Cl)o1	27%	15%	-1%	-2%	-2	-6
COc1cccc(NC(=O)c2oc3ccccc3c2NC(=O)c2ccc3c(c2)OCO3)c1	-11%	-18%	-14%	-5%	3	13
Cc1ccc(S(=O)(=O)N(C)CC(=O)Nc2nc3ccccc3s2)cc1	6.6µM*	-9%	-15%	-2%	16	27
Cc1ccc(CC(=O)NC2CCSC2=O)cc1 (stereo unspecified)	11%	64%	0%	6%	3	6
O=c1[nH]nc(SCc2nnc(-c3ccc([N+](=O)[O-])cc3)o2)n1C1CCCCC1	-4%	-16%	1%	3.2µM*	1	3
c1ccc(C[n+]2cccc(-c3ccccc3)c2)cc1	0.66µM*	2.1µM*	2%	8%	5	13
COc1ccccc1C(c1nnnn1C(C)(C)C)N1CCN(C(=O)c2ccco2)CC1 (stereo unspecified)	?	4.7µM*	3%	-6%	6	-7
Cc1ccc(CNCC(O)(c2ccccc2)c2ccc(F)cc2)cc1 (stereo unspecified)	0%	?	-6%	-1%	4	-13
SMILES	Pf growth 96h	Pf growth 48h	SARS PLpro yeast	AMA1-RON2 inh	Cycloheximide cs	Shiga toxin inh
O=C(CCN1C(=O)/C(=C\C=C\c2ccccc2)SC1=S)Nc1ccccc1C(=O)O	9.3µM*	6%	-2%	-16%	-3	-24
COCOCCn1cc(CN2CCS(=O)(=O)N(Cc3ccc(-c4ccc(Cl)c(Cl)c4)cc3)C(C)C2=O)nn1 (stereo unspecified)	/	/	/	-5%	/	/
COc1ccccc1CN1CC(C(=O)NCc2cccnc2)CC1=O (stereo unspecified)	2.1µM*	15%	1%	-1%	-2	-11
CCOc1ccccc1/C=N/NC(=O)C[n+]1ccccc1	?	?	-2%	8%	/	/
CCCc1nc2ccccc2c(=O)n1/N=C/c1ccccc1O	/	12µM*	19%	52%	47*	59
C[C@@H]1Cn2cnc(C(=O)N[C@@H](C)C(=O)OC(C)(C)C)c2C(=O)N1	/	/	/	4%	/	/
O=C(CSc1ccc2nnc(-c3cccc(F)c3)n2n1)NCc1ccco1	6.6µM*	?	-1%	-10%	-2	-8
COc1ccc(-c2[nH]ncc2CN2CCC(c3ccncc3)CC2)cc1F	-7%	2%	-4%	1%	-2	-15
Cc1cc(C)cc(NC(=O)Cn2cc3c(n2)CCCCC3)c1	?	/	7%	/	7	-17
CCc1nc2c(OCC3CCCCC3)cccn2c1N(C)C(=O)c1ccc(C)cc1	/	/	/	-2%	/	/
C/C(CC(=O)NCc1ccco1)=N\NC(=O)c1ccc([N+](=O)[O-])cc1Cl	4%	-1%	-3%	11%	10	34
O=C(CN1C(=O)S/C(=C\c2ccccc2Cl)C1=O)NCCCn1ccnc1	25%	37%	-6%	5%	1	-3
Cc1ccc(S(=O)(=O)NC(=O)Nc2ccc(N(C)C)cc2)cc1	0.47µM*	0.74µM*	-10%	-26%	55*	54*
O=[N+]([O-])c1ccc(-c2cnc3ccccc3n2)cc1	-22%	111%	1%	-20%	26*	32*
Cn1c(-c2ccccc2)cnc1NCc1ccccc1	-5%	12%	-1%	-29%	11*	/
CCCNC(=O)N(C)C[C@H]1Oc2ncc(C#CCc3ccccc3)cc2C(=O)N([C@H](C)CO)C[C@H]1C	/	/	/	0%	/	/
COc1ccccc1CNC(=O)CCNS(=O)(=O)/C=C/c1ccc(C)cc1	/	/	1%	-8%	/	/
